ALOX12 inhib: qHTS Assay for Inhibitors of 12-hLO (12-human lipoxygenase); purified 12-hLO, xylenol orange hydroperoxide absorbance; Potency, µM (top dose mostly 57.1 µM), without a hit: at the highest dose activity change, negative = inhibition, most hits filed as inhibitors; 150,000 tested, 0.12% active; active = well fitted curve in the direction sought with a large enough effect; inconclusive = small, poorly fitted or top-dose-only effect, or another doubt; inactive = no such curve, though single readings can be large; an effect the other way counts as inactive or inconclusive; also: potency is read from the fitted curve at half-maximal effect; nearly all actives have a fitted effect of over 55% in size
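150 nM 12hLO, 25 mM Hepes pH 7.0 + 0.01% Triton X-100; cpd preinc 15 min RT; 40 uM arachidonic acid, 30 min RT; Fe-XO 30 min; A573/A405 ratio as read-out.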
PNC assembly inh: High Content Assay for Compounds that inhibit the Assembly of the Perinucleolar Compartment | 140,000 tested, 3.1% active | activity change (PNC), negative = inhibition, % at 10 µM | AID 2417, 2010 | PC3M PTB-GFP, PNC prevalence imaging, 16 h; active compounds read low;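 active = readout at or below -70, meaning at least 70% loss of cells showing the perinucleolar compartment, a nuclear body marking cancer cells; inconclusive = readout between -30 and a set limit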;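 also: plate controls were DMSO wells for no effect and camptothecin positive control wells for full effect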
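Read-out is percentage of cells bearing a perinucleolar compartment, from automated 20x imaging of fixed, Hoechst-stained PC3M PTB-GFP cells. Cells were seeded 4 h, then exposed 16 h to compound (23 nl of library stock) in duplicate plates.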
ALDH1A1 inh: qHTS Assay for Inhibitors of Aldehyde Dehydrogenase 1 (ALDH1A1) | Aldehyde dehydrogenase 1A1 (Homo sapiens), P00352 | Purified ALDH1A1, NADH fluorescence, propionaldehyde substrate | Potency, µM (series often up to 75.3 µM), without a hit: top-dose activity, negative = inhibition, actives largely listed as inhibitors | 220,000 tested, 7.3% active | AID 1030, 2008;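 also: potency is read from the fitted curve at half-maximal effect; plate controls were no enzyme wells and a reference inhibitor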
HPGD block: qHTS Assay for Inhibitors of HPGD (15-Hydroxyprostaglandin Dehydrogenase). purified HPGD, NADH fluorescence kinetic, PGE2 substrate. Potency, µM, without a hit: at the highest dose activity change, negative = inhibition, hits mostly inhibitors. 150,000 tested, 4.3% active. AID 894, 2007; also: potency is read from the fitted curve at half-maximal effect
Target sequence (P15428 whole entry, looked up): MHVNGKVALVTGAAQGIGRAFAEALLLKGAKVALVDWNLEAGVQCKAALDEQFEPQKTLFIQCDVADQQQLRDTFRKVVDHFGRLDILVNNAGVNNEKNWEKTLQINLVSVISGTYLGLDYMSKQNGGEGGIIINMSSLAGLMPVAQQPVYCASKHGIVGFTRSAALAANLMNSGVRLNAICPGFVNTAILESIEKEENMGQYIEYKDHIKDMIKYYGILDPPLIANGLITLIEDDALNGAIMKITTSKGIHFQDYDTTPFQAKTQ
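20 nM HPGD preincubated 15 min at room temperature with compound in 50 mM Tris-HCl pH 8, 0.01% Tween 20. Started with 1 mM NAD+ and 30 uM prostaglandin E2; NADH fluorescence (360/450 nm) read 5 times over 30-s intervals, last minus first.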
IMPase cell inh: qHTS Assay for Identifying the Cell-Membrane Permeable IMPase Inhibitors | Inositol monophosphatase 1 (Rattus norvegicus), P97697 | CHO-M1 cells, IP1 accumulation, HTRF TR-FRET ratio | inhibition (IP1 accumulation), % at 46.1 µM | 120,000 tested, under 10 active | AID 901, 2007; active = well fitted curve in the direction sought with a large enough effect in the signal ratio, not every such curve was filed as active; inconclusive = small, poorly fitted or top-dose-only effect, or a change in a side signal; inactive = no such curve, though single readings can be large or run the other way; the % refers to the signal ratio;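 also: cells stimulated with carbachol in lithium chloride buffer; plate controls were DMSO basal wells for no effect and reference inhibitor wells for full effect; higher means more IMPase inhibition seen as more IP1 and lower FRET ratio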
Target sequence (P97697 whole entry, looked up): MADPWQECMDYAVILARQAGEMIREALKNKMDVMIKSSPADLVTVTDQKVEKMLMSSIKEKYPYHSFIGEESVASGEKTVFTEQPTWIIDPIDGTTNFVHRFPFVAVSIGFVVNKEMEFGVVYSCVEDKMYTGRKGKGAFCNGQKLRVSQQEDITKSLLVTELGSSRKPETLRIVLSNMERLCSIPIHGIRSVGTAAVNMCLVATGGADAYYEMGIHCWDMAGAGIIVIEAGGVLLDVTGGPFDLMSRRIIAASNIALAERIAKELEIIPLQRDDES
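Cellular IMPase inhibition is scored as a rise in cytosolic IP1, detected by competitive TR-FRET between d2-labelled IP1 and a europium anti-IP1 antibody. M1-expressing CHO cells were stimulated with carbachol for 30 min at 37C, with lithium (50 mM LiCl) present in the buffer.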
IMPase Li inh: qHTS Assay for Identifying the Cell-Membrane Permeable IMPase Inhibitors: Potentiation with Lithium; CHO-M1 cells, IP1 TR-FRET (IP-One), carbachol + lithium; Potency, µM (highest dose often 59.4 µM), without a hit: at the highest dose activity, negative = IMPase inhibition, hits mostly inhibitors; 210,000 tested, 0.35% active; AID 1457, 2008; active = well fitted curve in the direction sought with a large enough effect; inconclusive = small, poorly fitted or top-dose-only effect, or another doubt; inactive = no such curve, though single readings can be large; an effect the other way counts as inactive or inconclusive;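 also: IP1 builds up when IMPase is blocked and the TR-FRET signal falls; potency is read from the fitted curve at half-maximal effect; plate controls were basal vehicle for no effect and high inhibitor control for full effect; nearly all actives have a fitted effect of over 50% in size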
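CHO cells stably expressing M1 receptor (2000/well) were cultured 16–30 h, then exposed to compounds with a small lithium addition for 30 min at 37C. IP1 was measured by TR-FRET competition; AC50 from Hill fits.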
* = called active by the depositor; [ ] = remark or other dose. Rows were chosen to be rich in hits. Some 11% of all compounds tested hit in one or more screens of this group. Unless noted, calls follow the shape of the dose curve; as a rule, active = well fitted inhibition curve with a large enough effect (not every such curve was filed as active); inconclusive = small, poorly fitted or top-dose-only effect, or another doubt; inactive = no such curve, though single readings can be large or run the other way. Unless noted, % is scaled to controls: 0 for no effect and ±100 for the full control effect.

`O=C(Cn1c2c(c(-c3ccccc3Cl)cc1=O)CCC2)N1CCC2(CC1)OCCO2` gave ALOX12 inhib -14%, PNC assembly inh -95*, ALDH1A1 inh inconclusive, HPGD block inconclusive, IMPase cell inh 0 and IMPase Li inh 5%[38.3 µM].
For COc1ccc(C(=O)CN2CCOCC2)cc1F the results were ALOX12 inhib 0%, PNC assembly inh 17, ALDH1A1 inh 14µM*, HPGD block -7%, IMPase cell inh 0 and IMPase Li inh -13%[38.3 µM].
CCCCCC1CC(CC#CCN2CCOCC2)C(=O)O1 (centres undefined) was read as ALOX12 inhib 0%, PNC assembly inh inconclusive, ALDH1A1 inh 6.3µM*, HPGD block 0%, IMPase cell inh 9 and IMPase Li inh 9%.
For Cc1cnn(-c2cc(Oc3ccccc3)ncn2)c1 the results were ALOX12 inhib -4%, PNC assembly inh -26, ALDH1A1 inh 22µM* and IMPase cell inh 5.
ClCCCCl was read as ALOX12 inhib -2%, ALDH1A1 inh 17%, HPGD block -5% and IMPase Li inh 7%.
For [O-][Cl+]O the results were ALOX12 inhib 0%, ALDH1A1 inh 3%, HPGD block -9% and IMPase Li inh -16%.
Screening Cc1ccc(-n2c(O)c(/C=N/Nc3ccccc3)c(=O)[nH]c2=O)cc1C returned ALDH1A1 inh 1%.
C=CCN1CC[C@]23c4c5ccc(O)c4O[C@@H]2/C(=N/NC(=O)c2ccccc2)CC[C@@]3(O)[C@H]1C5 was read as ALOX12 inhib -5% and IMPase cell inh -3.
For O=C(N/N=C/c1c(O)n(-c2ccccc2)c(=O)[nH]c1=O)c1ccncc1 the results were ALOX12 inhib -2%, PNC assembly inh inconclusive, ALDH1A1 inh inconclusive, HPGD block inconclusive and IMPase Li inh -6%.
For Nc1nc(/C(=C/CC(=O)O)C(=O)NC2C(=O)N3C(C(=O)O)=CCSC23)cs1 (centres undefined) the results were ALOX12 inhib -5%, ALDH1A1 inh inconclusive, HPGD block -21% and IMPase Li inh 12%.
For CC(=O)Nc1ccccc1C(=O)OCc1cccc(F)c1 the results were ALDH1A1 inh -4% and IMPase Li inh 5%.
`CCCCCCn1c(O)c(C=NCCN2CCCCC2)c(=O)[nH]c1=O` gave ALOX12 inhib 4%, PNC assembly inh inconclusive, ALDH1A1 inh -4%, HPGD block -8%, IMPase cell inh -4 and IMPase Li inh 10%[38.3 µM].
CN(C)CCCCCCN(C)C was read as ALOX12 inhib 2%, ALDH1A1 inh inconclusive, HPGD block -8% and IMPase Li inh -15%.
For O=C(c1sc2ccccc2c1Cl)N1CCC2(CC1)OCCO2 the results were ALOX12 inhib 2%, PNC assembly inh 5, ALDH1A1 inh 10µM*, HPGD block 14µM*, IMPase cell inh -4 and IMPase Li inh 34%[38.3 µM].
For CC(N=Cc1c(O)[nH]c(=O)[nH]c1=O)c1ccccc1 (centres undefined) the results were ALOX12 inhib -3%, PNC assembly inh -24, ALDH1A1 inh inconclusive, HPGD block 28µM*, IMPase cell inh 1 and IMPase Li inh 1%[38.3 µM].
CCCCC/C=C\C/C=C\C/C=C\C/C=C\CCCC(=O)NCc1ccoc1 was read as ALOX12 inhib -9%[0.00818 µM], ALDH1A1 inh 18µM*, HPGD block -26% and IMPase Li inh 0%.
[Cl][Pd][Cl].[S-]C1=C2N=CN[C-]2[NH+]=C[N-]1.[S-]c1ncnc2[nH]cnc12 was read as ALDH1A1 inh -11%[13.5 µM], HPGD block 1% and IMPase Li inh 5%.
